From PMC6212833
The full ranking holds about 2,000 compounds; the median of “B-score” is about -0.0024, and the highest 2% start at about 4. The list comes from a sample in which the highest values are over-represented; it also holds similar structures and randomly drawn compounds.

The compounds below were run on Balamuthia mandrillaris (ATCC PRA-291) trophozoites, axenic culture (assay: primary screen, b score). Settings: 20 µM.
Procedure: Screening of a clinically approved library of compounds, compiled by the Small Molecule Discovery Center (SMDC) at the UCSF, was completed at 20 µM in 0.2% DMSO. All 2,177 drugs in the library were stored as 10 mM stocks dissolved in 100% DMSO (Sigma-Aldrich) at −20°C. B. mandrillaris amoebae were resuspended in axenic medium and distributed into opaque 384-well plates (Corning) at a density of 3,000 amoebae per well using a BioMek NX liquid handler. Negative-control wells were treated with vehicle only (0.2% DMSO in axenic medium), and positive-control wells simulating total destruction of amoebae were seeded with amoeba lysate generated by 3 consecutive freeze-thaw cycles. Following 72 h of incubation, 30 µl of CellTiter Glo reagent (CTG; Promega) was added to each well. The luminescence was measured with a Promega GloMax-Multi+ plate reader at 2, 4, and 8 h after CTG addition. […] The B-score, representing a plate-based statistical approach for correcting row, column, and edge effects, was also calculated for each compound in the library (75).

Row | SMILES | B-score
1 | Cc1cc(C(C)(C)C)c(O)c(C(C)(C)C)c1 | -0.212
2 | Nc1nc(=O)n([C@@H]2CS[C@H](CO)O2)cc1F | -0.911
3 | CNC(=O)c1c(I)c(NC(C)=O)c(I)c(C(=O)O)c1I | 0.108
4 | CO[C@H](C(=O)[C@@H](O)[C@@H](C)O)[C@@H]1Cc2cc3cc(O[C@H]4C[C@@H](O[C@H]5C[C@@H](O)[C@H](O)[C@@H](C)O5)[C@H](O)[C@@H](C)O4)c(C)c(O)c3c(O)c2C(=O)[C@H]1O[C@H]1C[C@@H](O[C@H]2C[C@@H](O[C@H]3C[C@](C)(O)[C@H](O)[C@@H](C)O3)[C@@H](O)[C@@H](C)O2)[C@H](O)[C@@H](C)O1 | 8.18
5 | CC(=O)O[C@@]12CO[C@@H]1C[C@H](O)[C@@]1(C)C(=O)[C@H](O)C3=C(C)[C@@H](OC(=O)[C@H](O)[C@@H](NC(=O)OC(C)(C)C)c4ccccc4)C[C@@](O)([C@@H](OC(=O)c4ccccc4)C12)C3(C)C (some centres unmarked) | -2.24
6 | CCN1CCCC(OC(=O)C(c2ccccc2)c2ccccc2)C1 (centres unmarked) | 0.874
7 | CC(C)(C)c1ccc(C(O)CCCN2CCC(C(O)(c3ccccc3)c3ccccc3)CC2)cc1 (centres unmarked) | -2.26
8 | Oc1ccnc(O)n1 | 1.41
9 | CC(C)n1c(/C=C/[C@@H](O)C[C@@H](O)CC(=O)O)c(-c2ccc(F)cc2)c2ccccc21 [255968-L3] | -0.277
10 | CC(C)n1c(/C=C/[C@@H](O)C[C@@H](O)CC(=O)O)c(-c2ccc(F)cc2)c2ccccc21 [255968-L2] | 3.74
11 | CC(C)c1c(C(=O)Nc2ccccc2)c(-c2ccccc2)c(-c2ccc(F)cc2)n1CC[C@@H](O)C[C@@H](O)CC(=O)O | 6.68
12 | CCC(=O)O[C@]1(C(=O)CCl)[C@@H](C)C[C@H]2[C@@H]3CCC4=CC(=O)C=C[C@]4(C)[C@@]3(F)[C@@H](O)C[C@@]21C [285821-L1] | -1.34
13 | Cc1ccccc1N1CCN(CCc2nnc3n2CCCC3)CC1 | 2.29
14 | COC(=O)N/N=C/c1c[n+]([O-])c2ccccc2[n+]1[O-] | 2.88
15 | O=C1CCc2ccc(OCCCCN3CCN(c4cccc(Cl)c4Cl)CC3)cc2N1 [756864-L1] | 1.99
16 | CCOC(=O)/C=C(C)/C=C/C=C(C)/C=C/c1c(C)cc(OC)c(C)c1C | -0.469
17 | CCCCCCCCCCCCCCCC[N+](C)(C)C | 10
18 | C[N+](C)(C)CCCCCC[N+](C)(C)C | -0.576
19 | C[N+](C)(C)CCCCCCCCCC[N+](C)(C)C | 0.626
20 | CC1(C)NC(=O)N(c2ccc([N+](=O)[O-])c(C(F)(F)F)c2)C1=O [131481-L4] | 0.0858
21 | CN(C)CC/C=C1/c2ccccc2Sc2ccc(Cl)cc21 [285943-L2] | -0.683
22 | CCN(CC)CCOC(=O)C(c1ccccc1)c1ccccc1 | -1.55
23 | FC(F)(F)C(F)(F)C(F)(F)C(F)(F)C(F)(F)C(F)(F)C(F)(F)C(F)(F)Br | 1.01
24 | Cc1ccsc1/C=C/C1=NCCCN1C | 2.44
25 | CN1CCN(CC(=O)N2c3ccccc3C(=O)Nc3cccnc32)CC1 | -0.953

Row | SMILES | B-score
26 | C=C1CC[C@H](O)C/C1=C/C=C1\CCCC2(C)C1CCC2C(C)CCCC(C)C (some centres unmarked) | -1.18
27 | O=c1oc2cc(O)ccc2s1 | 1.79
28 | C[C@@H]1CC[C@H]2[C@@H](C)C(O)O[C@@H]3O[C@@]4(C)CC[C@@H]1[C@]32OO4 (some centres unmarked) | 8.14
29 | CO[C@H]1O[C@@H]2O[C@@]3(C)CC[C@H]4[C@H](C)CC[C@@H]([C@H]1C)[C@@]24OO3 | 7.12
31 | CC(=O)[C@H]1CC[C@H]2[C@@H]3CC=C4C[C@@H](OC(=O)CCC(=O)O)CC[C@]4(C)[C@H]3CC[C@]12C | -2.77
32 | C[C@@H]1CC[C@H]2[C@@H](C)C(=O)O[C@@H]3O[C@@]4(C)CC[C@@H]1[C@]32OO4 | 11.9
33 | COC1O[C@@H]2O[C@@]3(C)CC[C@H]4[C@H](C)CC[C@@H]([C@H]1C)[C@@]24OO3 (some centres unmarked) | -0.0904
34 | C/N=C(\NC)NCc1ccccc1 | -0.109
35 | Cc1c(O)c(=O)ccn1C | -3.39
36 | O=C1CN2Cc3c(ccc(Cl)c3Cl)N=C2N1 | 1.87
37 | CCN(CC)CCOc1ccc(/C(=C(\Cl)c2ccccc2)c2ccccc2)cc1 | -1.4
38 | CC(=O)OC(C)C[N+](C)(C)C (centres unmarked) | 1.98
39 | CCN1CCN(C(=O)NC(C(=O)N[C@@H]2C(=O)N3[C@@H]2SC(C)(C)[C@@H]3C(=O)O)c2ccccc2)C(=O)C1=O (some centres unmarked) | 2.04
40 | C=C1c2cccc(O)c2C(O)=C2C(=O)[C@]3(O)C(O)=C(C(N)=O)C(=O)[C@@H](N(C)C)[C@@H]3[C@@H](O)[C@H]12 | -0.0267
41 | Oc1nc2ccccc2n1CCCN1CCC(n2c(O)nc3cc(Cl)ccc32)CC1 | -1.5
42 | C[C@H](COc1ccccc1)N[C@H](C)[C@H](O)c1ccc(O)cc1 | 0.0782
43 | NC[C@@H]1O[C@H](O[C@H]2[C@@H](O)[C@H](O[C@@H]3[C@@H](O)[C@H](N)C[C@H](N)[C@H]3O[C@H]3O[C@H](CN)[C@@H](O)[C@H](O)[C@H]3N)O[C@@H]2CO)[C@H](N)[C@@H](O)[C@@H]1O | 1.53
44 | CC#C[C@]1(O)CCC2C3CCC4=CC(=O)CCC4=C3[C@@H](c3ccc(N(C)C)cc3)C[C@@]21C (some centres unmarked) | 2.28
45 | CN1CCC(=C2c3ccccc3CCc3sccc32)CC1 | -0.3
46 | CC(=O)OCC(CCn1cnc2cnc(N)nc21)COC(C)=O | 0.28
47 | CCC(=O)Oc1ccc2c(c1)CC[C@@H]1[C@@H]2CC[C@]2(C)[C@@H](OC(=O)CC)CC[C@@H]12 | -3.91
48 | Clc1ccc(Cn2c(CN3CCCC3)nc3ccccc32)cc1 | 0.738
49 | COc1ccc(CCN2CCC(Nc3nc4ccccc4n3Cc3ccc(F)cc3)CC2)cc1 | -0.484
50 | Cc1nc2ccccc2n1Cc1ccc(Cl)cc1 | 6.45
